According to PubChem BioAssay (NCI):
Compounds without any hit were thinned out: in the full panel of roughly 83,000, 20% have a hit.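 Single-concentration screen, 48 h exposure, 96-well plates. Endpoint: percent growth. Below 10 = active.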 A number with no mark means an inactive call. The source made the active and inactive calls.

Tests used:
Experiment in all cases: NCI-60 one-dose screen, 48 h (100 = growth as untreated, 0 = no growth, -100 = all killed)
NCI-H23 lung = details: 10 µM unless noted
NCI-H226 lung = details: 10 µM unless noted
NCI-H322M lung = details: 10 µM unless noted
HOP-62 NSCLC = details: 10 µM unless noted
NCI-H460 lung = details: 10 µM unless noted
HOP-92 NSCLC = details: 10 µM unless noted
NCI-H522 lung = details: 10 µM unless noted
A549/ATCC NSCLC = details: 10 µM unless noted
786-0 renal = details: 10 µM unless noted
COLO 205 colon = details: 10 µM unless noted
DU-145 prostate = details: 10 µM unless noted
K-562 leukemia = details: 10 µM unless noted
MALME-3M melanoma = details: 10 µM unless noted
MDA-MB-231 breast = details: 10 µM unless noted
RXF 393 renal = details: 10 µM unless noted
SF-268 CNS = details: 10 µM unless noted
SF-295 CNS = details: 10 µM unless noted
SF-539 CNS = details: 10 µM unless noted
UACC-257 melanoma = details: 10 µM
M14 melanoma = details: 10 µM unless noted

| SMILES | growth (NCI-H23 lung) | growth (NCI-H226 lung) | growth (NCI-H322M lung) | growth (HOP-62 NSCLC) | growth (NCI-H460 lung) | growth (HOP-92 NSCLC) | growth (NCI-H522 lung) | growth (A549/ATCC NSCLC) [%] | growth (786-0 renal) | growth (COLO 205 colon) | growth (DU-145 prostate) [%] | growth (K-562 leukemia) | growth (MALME-3M melanoma) | growth (MDA-MB-231 breast) | growth (RXF 393 renal) | growth (SF-268 CNS) [%] | growth (SF-295 CNS) | growth (SF-539 CNS) | growth (UACC-257 melanoma) | growth (M14 melanoma) |
| --- | --- | --- | --- | --- | --- | --- | --- | --- | --- | --- | --- | --- | --- | --- | --- | --- | --- | --- | --- | --- |
| C#C[C@]1(O)CC[C@H]2[C@@H]3CC=C4c5sc(C6CCOCC6)nc5CC[C@]4(C)[C@H]3CC[C@@]21C | 74.4% | 82.5% | 84.1% | 90.5% | 79.8% | 103% | 80.8% | 73.2 | 62.7% | 103% | 97.9 | 13.2% | 88.8% | 73.9% | 4.95% (active) | 91.2 | 37.8% | 56.5% | 78.3% | 59.8% |
| CCN(CC)Cc1c(-c2cccc(OC(F)(F)F)c2)[nH]c2ccc(N3CCCC3)cc2c1=O | 92.9% | 96.1% | 87.3% | 103% | 97.5% | 86.2% | 87.5% | 99 | 98.6% | 103% | 99.7 | 87.8% | 86% | 87% | 74.1% | 89.1 | 102% | 95% | 91.3% | 96.9% |
| O=C1c2c(c3c4cccnc4[nH]c3c3ccc4ccccc4c23)C(=O)N1CCN1CCCCC1 | 29.3% | 64.6% | 69.6% | 36.6% | 12.5% | 70.4% | 63% | 46.8 | 52.6% | 69.4% | 41.7 | 40.5% | 77% | 96% | 70.5% | 43.2 | 28.5% | 54.2% | 94% | 45.8% |
| CCCCCc1ccc(S(=O)(=O)N(C(C)=O)c2cccc(-c3csc(N(CCN4CCN(C)CC4)C(C)=O)n3)c2)cc1 | 48.9% | 85.3% | 61.1% | 83.5% | -21.4% (active) | 34% | 69.8% | 39.5 | 6.89% (active) | -61% (active) | 41.6 | -26.2% (active) | -85.6% (active) | 4.58% (active) | -59.2% (active) | 63.2 | -68.1% (active) | -80.9% (active) | -52.6% (active) | -71.7% (active) |
| CCC(C)[C@H]1OC(=O)[C@H](C(C)C)N(C)C(=O)[C@@H](C(C)C)OC(=O)[C@H](C(C)C)N(C)C(=O)[C@@H](C(C)CC)OC(=O)[C@H](C(C)C)N(C)C1=O (some centres undefined) | 8.83% (active) | 19.2% | 8.61% (active) | 8.79% (active) | 9.08% (active) | -19.8% (active) | -2.93% (active) | 12.9 | 10.4% | -91.8% (active) | 22 | 8.02% (active) | 7.55% (active) | 2.72% (active) | 17.2% | 22.1 | 6.32% (active) | 13.8% | – | 17.6% |
| Nc1nc(-c2cccc([N+](=O)[O-])c2)c(N=Nc2ccccc2[N+](=O)[O-])s1 | 3.8% (active) | 4.17% (active) | 76.7% | -36.1% (active) | 39.5% | -28.4% (active) | 26.4% | 36.1 | -66.4% (active) | 93.7% | 37.4 | 50.8% | 53.9% | -54.1% (active) | -67.7% (active) | 19.6 | 26.6% | -73.3% (active) | 103% | 50.7% |
| O=S(=O)(Nc1cc(Cl)c(F)c(Cl)c1)c1ccc(-c2cnc(C3CC3)o2)cc1 | 45.3% | 49.4% | 49.9% | 36.2% | 16.5% | 63% | 32.8% | 41.5 | 43.5% | 8.82% (active) | 24.4 | 15% | 55% | 56.2% | 5.28% (active) | 73.9 | 16.8% | 19.2% | 70.3% | 23% |
